{
  "source": "PubChem BioAssay AID720664",
  "about": "(National Center for Advancing Translational Sciences (NCATS), 2013)",
  "note": "Results filed as inconclusive are left out. Activity calls are given as the source filed them. Calls come from the whole dose curve; as a rule, active = well fitted inhibition curve with a large enough effect; inconclusive = small, poorly fitted or top-dose-only effect; inactive = flat fitted curve, though single readings scatter.",
  "data": [
    {"target": "Galactokinase (Homo sapiens) (UniProt P51570)", "sequence (P51570 whole entry, looked up)": "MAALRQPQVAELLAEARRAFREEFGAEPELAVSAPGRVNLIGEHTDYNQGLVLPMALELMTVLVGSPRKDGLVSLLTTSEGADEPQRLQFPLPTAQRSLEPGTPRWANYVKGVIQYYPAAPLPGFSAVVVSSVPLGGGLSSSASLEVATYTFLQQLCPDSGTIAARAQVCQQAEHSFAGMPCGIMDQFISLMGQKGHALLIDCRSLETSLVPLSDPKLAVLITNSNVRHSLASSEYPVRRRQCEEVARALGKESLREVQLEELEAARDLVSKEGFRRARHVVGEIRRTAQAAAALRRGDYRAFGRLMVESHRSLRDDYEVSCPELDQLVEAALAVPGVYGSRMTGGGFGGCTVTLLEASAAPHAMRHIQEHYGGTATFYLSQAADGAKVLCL", "assay": "qHTS for Inhibitors of Human Galactokinase (GALK): SAR round 3", "settings": "ADP detection luminescence, 1 h; series mostly up to 57.5 µM; activity change, negative = inhibition: at the top concentration", "procedure,_shortened": "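Cherry-picked actives were retested in quantitative dose format against 5 nM human galactokinase, using 100 µM galactose and 35 µM ATP at pH 8.0 (HEPES, MgCl2, NaCl). After 1 h at room temperature, product was quantified by luminescence.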", "values": [
      {"compound": "O=C1CCCC2=C1C(c1[nH]ncc1Cl)NC(=NCc1cccnc1)N2", "note": "(stereo not drawn)", "activity change, negative = inhibition": "-7.25% (inactive)"},
      {"compound": "O=C1CCCC2=C1C1(CCCC1)N=C(Nc1nc3ccccc3o1)N2", "activity change, negative = inhibition": "-28.9% (inactive)"},
      {"compound": "O=C(Nc1nnc(S(=O)(=O)N2CCOCC2)s1)c1cccc(Br)c1", "activity change, negative = inhibition": "-11.9% (inactive)"},
      {"compound": "O=C1C2=C(CN1c1ccccc1)NC(Nc1nc3ccccc3o1)=NC2c1ccccc1Cl", "note": "(stereo not drawn)", "activity change, negative = inhibition": "-6.41% (inactive)"},
      {"compound": "CCC1CCC2(C1)N=C(Nc1nc3ccccc3o1)NC1=C2C(=O)CCC1", "note": "(stereo not drawn)", "Potency": "inactive"},
      {"compound": "Cn1c(NC2=NC3(CCCC3)C3=C(CCCC3=O)N2)nc2ccccc21", "activity change, negative = inhibition": "3.5% (inactive)"},
      {"compound": "CC1=C(C(=O)N(C)c2ccccc2C)C(c2ccccc2Br)N=C(Nc2nc3ccccc3o2)N1", "note": "(stereo not drawn)", "activity change, negative = inhibition": "-20.2% (inactive)"},
      {"compound": "CC(C)c1nc(Nc2nc3ccccc3o2)nc2c1CCCC2", "activity change, negative = inhibition": "-2.24% (inactive)"},
      {"compound": "CN(Cc1ccccc1)C(=O)C1CCN(Cc2cccc3ccccc23)CC1", "activity change, negative = inhibition": "1.16% (inactive)"},
      {"compound": "O=C1CCCC2=C1C1(CCCC1)N=C(Nc1nc3cc(Cl)ccc3o1)N2", "activity change, negative = inhibition": "-24.4% (inactive)"},
      {"compound": "O=C1CCCC2=C1C(c1[nH]ncc1Cl)NC(=NCCc1ccccc1)N2", "note": "(stereo not drawn)", "activity change, negative = inhibition": "0.974% (inactive)"},
      {"compound": "Cc1cc(NC2=NC(c3[nH]ncc3Cl)C3=C(CCCC3=O)N2)no1", "note": "(stereo not drawn)", "activity change, negative = inhibition": "-5.6% (inactive)"},
      {"compound": "CC1=C(C(=O)NC2CCCC2)C(c2[nH]ncc2Cl)N=C(Nc2nc3ccccc3o2)N1", "note": "(stereo not drawn)", "activity change, negative = inhibition": "-7.46% (inactive)"},
      {"compound": "O=C1CCCC2=C1C(c1[nH]ncc1Cl)NC(=NCc1ccoc1)N2", "note": "(stereo not drawn)", "activity change, negative = inhibition": "2.25% (inactive)"},
      {"compound": "O=C1CCCC2=C1C(c1ncccc1Br)N=C(Nc1nc3ccccc3o1)N2", "note": "(stereo not drawn)", "activity change, negative = inhibition": "-27.8% (inactive)"},
      {"compound": "COc1ccccc1C1N=C(Nc2nc3ccccc3o2)NC2=C1C(=O)CCC2", "note": "(stereo not drawn)", "activity change, negative = inhibition": "-17.2% (inactive)"},
      {"compound": "O=C1CCCC2=C1C(c1[nH]ncc1Cl)NC(=NCc1ccccc1)N2", "note": "(stereo not drawn)", "activity change, negative = inhibition": "1.45% (inactive)"},
      {"compound": "O=C1CCCC2=C1C1(CCSCC1)N=C(Nc1nc3ccccc3o1)N2", "Potency": "3.43 µM (active)"},
      {"compound": "O=C1CCCC2=C1C(c1cccnc1)N=C(Nc1nc3ccccc3o1)N2", "note": "(stereo not drawn)", "activity change, negative = inhibition": "-15.6% (inactive)"},
      {"compound": "O=C1CCCC2=C1C(c1ccccc1I)N=C(Nc1nc3ccccc3o1)N2", "note": "(stereo not drawn)", "Potency": "6.11 µM (active)"},
      {"compound": "COc1ccc2oc(NC3=NC(c4[nH]ncc4Cl)C4=C(CCCC4=O)N3)nc2c1", "note": "(stereo not drawn)", "activity change, negative = inhibition": "3% (inactive)"},
      {"compound": "CC1=C(C(=O)Nc2noc3ccccc23)C2(CCCC2)N=C(Nc2nc3ccccc3o2)N1", "activity change, negative = inhibition": "2.5% (inactive)"},
      {"compound": "O=C1CC(c2ccccc2)CC2=C1C1(CCCC1)N=C(Nc1nc3ccccc3o1)N2", "note": "(stereo not drawn)", "activity change, negative = inhibition": "-1.13% (inactive)"},
      {"compound": "O=C1CCCC2=C1C(c1[nH]ncc1Cl)N=C(Nc1nc3ccc(Cl)cc3o1)N2", "note": "(stereo not drawn)", "activity change, negative = inhibition": "-5.94% (inactive)"},
      {"compound": "O=C1CCCC2=C1C(c1[nH]ncc1Cl)N=C(Nc1nc3cc(F)ccc3o1)N2", "note": "(stereo not drawn)", "activity change, negative = inhibition": "0.642% (inactive)"},
      {"compound": "Cn1cccc1CN=C1NC2=C(C(=O)CCC2)C(c2[nH]ncc2Cl)N1", "note": "(stereo not drawn)", "activity change, negative = inhibition": "-1.27% (inactive)"},
      {"compound": "O=c1cc(CN2CCCN(c3ccc(C(F)(F)F)cn3)CC2)nc2ccccn12", "activity change, negative = inhibition": "-2.21% (inactive)"},
      {"compound": "O=C1CCCC2=C1C(c1ccncc1)N=C(Nc1nc3ccccc3o1)N2", "note": "(stereo not drawn)", "activity change, negative = inhibition": "-5.76% (inactive)"},
      {"compound": "CC1(C)N=C(Nc2nc3ccccc3o2)NC2=C1C(=O)CCC2", "activity change, negative = inhibition": "-19.7% (inactive)"},
      {"compound": "O=C1CCCC2=C1C(c1cccc(Oc3ccccc3)c1)N=C(Nc1nc3ccccc3o1)N2", "note": "(stereo not drawn)", "activity change, negative = inhibition": "-7.55% (inactive)"},
      {"compound": "O=C1CCCC2=C1C(c1[nH]ncc1Cl)N=C(c1nc3ccccc3o1)N2", "note": "(stereo not drawn)", "activity change, negative = inhibition": "1.55% (inactive)"},
      {"compound": "O=C1CCCC2=C1C(c1[nH]ncc1Cl)NC(=NCc1cccs1)N2", "note": "(stereo not drawn)", "activity change, negative = inhibition": "0.544% (inactive)"},
      {"compound": "O=C1CCCC2=C1C1(CCCC1)N=C(Nc1nc3cc4ccccc4cc3o1)N2", "activity change, negative = inhibition": "1.6% (inactive)"},
      {"compound": "O=C1C2=C(CN1Cc1ccccc1)NC(Nc1nc3ccccc3o1)=NC2c1ccccc1Cl", "note": "(stereo not drawn)", "activity change, negative = inhibition": "-1.63% (inactive)"},
      {"compound": "O=C1CCCC2=C1C1(CCCC1)N=C(Nc1nc3cc(-c4ccccc4)ccc3o1)N2", "activity change, negative = inhibition": "-10.9% (inactive)"},
      {"compound": "COC(=O)c1ccccc1NC(=O)c1ccccc1OC(F)F", "activity change, negative = inhibition": "0.981% (inactive)"},
      {"compound": "Cc1nc(Nc2nc3ccccc3o2)nc(-c2ccccc2Br)c1C(=O)NCc1ccccc1", "activity change, negative = inhibition": "2.91% (inactive)"},
      {"compound": "O=C1CCCC2=C1C(c1[nH]ncc1Cl)NC(=NCc1ccccn1)N2", "note": "(stereo not drawn)", "activity change, negative = inhibition": "1.69% (inactive)"}
    ]}
  ]
}
